Bioassay records (PubChem BioAssay)
AmpC inh no det: inhibitors of E. coli AmpC beta-lactamase without detergent. AID 585. 71,000 tested, 1.8% active. Potency, µM (doses to about 28.7 µM), for inactives: at the highest dose activity change, negative = inhibition. P00811. AmpC nitrocefin hydrolysis, absorbance 480 nm, no detergent; further: % of control where 0% means no effect
Target sequence (P00811 whole entry, looked up): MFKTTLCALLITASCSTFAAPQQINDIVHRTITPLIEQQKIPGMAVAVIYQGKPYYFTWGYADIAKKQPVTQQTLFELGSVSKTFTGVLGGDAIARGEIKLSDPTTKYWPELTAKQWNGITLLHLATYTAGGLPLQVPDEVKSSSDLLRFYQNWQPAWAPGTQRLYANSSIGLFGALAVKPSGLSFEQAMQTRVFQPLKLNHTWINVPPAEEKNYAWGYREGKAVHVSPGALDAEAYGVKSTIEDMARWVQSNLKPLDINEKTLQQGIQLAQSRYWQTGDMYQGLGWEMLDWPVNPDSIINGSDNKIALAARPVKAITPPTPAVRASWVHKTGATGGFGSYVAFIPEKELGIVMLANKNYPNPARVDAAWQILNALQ
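AmpC in 20 mM phosphate buffer pH 7.0 was preincubated 15 min at room temperature with compounds. Nitrocefin (800 uM stock) was then added and hydrolysis followed at 480 nm every 20 s for 4 min.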
Anthrax LT inh: anthrax lethal toxin internalization inhibition. Potency, µM (doses to about 40 µM), inactives show at the highest dose activity change, negative = inhibition, actives largely listed as inhibitors. AID 912. Cells, anthrax lethal toxin internalization, FRET ratio (460/530). 70,000 tested, 0.67% active; further: on the % scale 0 is the no-effect control and ±100 the full control effect; nearly all actives have a fitted effect of over 50% in size
SmPrx2 inh: inhibitors of Schistosoma mansoni peroxiredoxin 2 | Potency, µM | S. mansoni Prx2 activity coupled to TGR/GSH (TGR is thioredoxin glutathione reductase), NADPH fluorescence loss, qHTS | AID 448 | 65,000 tested, 0.07% active
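Prx2 inhibition was measured as reduced NADPH consumption when electrons flowed from NADPH through TGR and glutathione to Prx2 and H2O2. Plates were read kinetically over 8 min; enzyme reagents were held at 4 deg C during dispensing.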
AmpC det inh: blocks E. coli AmpC beta-lactamase in presence of detergent; P00811; purified AmpC, nitrocefin hydrolysis with detergent; Potency, µM (top dose mostly 28.7 µM), for the others: at the highest dose activity change, negative = inhibition; 71,000 tested, 0.09% active; AID 584; active means well fitted curve in the direction sought with a large enough effect; inconclusive means small, poorly fitted or top-dose-only effect; further: on the % scale 0 is the no-effect control and ±100 the full control effect
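E. coli AmpC (5.3 nM) in 20 mM phosphate pH 7.0 with 0.01% Triton X-100, preincubated 15 min RT with compound; nitrocefin (2 uL of 800 uM stock) hydrolysis followed by 480 nm absorbance every 20 s over 4 min.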
Active calls of the source: *; ? = inconclusive; nt = not tested or not shown; [ ] = dose if it differs, or a comment. Rows were chosen to be rich in hits. Some 2.4% of all compounds tested hit in one or more screens of this group. Unless noted, the call rests on the fitted dose curve. Potency means the concentration at half of the fitted maximal effect.

SMILES	AmpC inh no det	Anthrax LT inh	SmPrx2 inh	AmpC det inh
COc1ccc2[nH]cc(CCNc3ccnc(-c4ccccc4C)n3)c2c1	-4.2%	?	>57	-2.9%
CCOC(=O)c1c(C)n(C)c2ccc(OCC(O)Cn3nc(C)c(Br)c3C)cc12 (stereo not drawn)	110.4%	10µM*	>57	1.0%
CCC/C=C(\CCC)C(NS(=O)(=O)c1ccccc1)c1ccc(C(F)(F)F)cc1 (stereo not drawn)	12.6µM*[single pt active]	?	>57	1.7%
C=C(C)COc1ccc(-c2[nH]ncc2Oc2cccc(OC)c2)c(O)c1	10µM*	?	?	2.5%
COc1cc(/C=C\C(=O)N2CCCCC2=O)cc(OC)c1OC	33.6%	?	nt	-1.2%
CC(C)C[C@H]1C(=O)N2CCC[C@@H]2[C@]2(O)O[C@](NC(=O)[C@H]3C=C4c5cccc6[nH]cc(c56)C[C@H]4N(C)C3)(C(C)C)C(=O)N12	105.7%	?	>57	-0.1%
CCOC(=O)C1CCCN(c2c(NCCN(C)Cc3ccccc3)c(=O)c2=O)C1 (stereo not drawn)	3.98µM*[single pt active]	-13.2%	>57	12.9%
Cc1c(C)c2cc(Cl)c(O)c(CN(C)C)c2oc1=O	-1.4%	10.6%	nt	-0.2%
CSc1ncnc2nc[nH]c12	7.0%	-9.7%	>57	9.4%
O=C(Nc1cnn(Cc2ccc(F)cc2)c1)c1cc(-c2ccc(Br)cc2)on1	-13.6%	-7.9%	>57	24.0%
CCOC(=O)CCc1c(C)c2ccc(OCc3nn[nH]n3)cc2oc1=O	1.3%	?	>57	-0.4%
COC(=O)c1ccc2c(c1)N(Cc1cc(C)ccc1C)C(=O)c1ccccc1S2=O (stereo not drawn)	3.98µM*[single pt active]	-5.1%	>57	13.1%
COc1ccc(OC)c(C2CC(=O)N3CN(c4ccccc4F)CSC3=C2C#N)c1 (stereo not drawn)	3.98µM*[single pt active]	-7.0%	>57	11.6%
CCCN(CCC)CCNC(=O)CS(=O)Cc1nc(-c2ccc(C)cc2)oc1C (stereo not drawn)	25.2%	11.1%	>57	-3.1%
Cc1cc(C)cc(OCC(=O)Nc2cccc(-c3nnc(-c4ccco4)o3)c2)c1	29.3%	-9.7%	>57	-2.4%
COc1ccc(S(=O)(=O)Cc2ccc(C(=O)N3CCc4ccccc4C3)o2)cc1	3.16µM*[single pt active]	-14.5%	>57	5.9%
CC1=C/C(=C(/c2ccc(O)c(C)c2)c2ccccc2C(=O)O)C=CC1=O	-9.5%[5.75 µM]	-15.4%[8 µM]	>57	-4.8%[5.75 µM]
Cc1c(C(=O)c2ccc3ccccc3c2)c2cccc3c2n1[C@H](CN1CCOCC1)CO3	115.0%	2µM*	>25.6	-5.7%
COc1ccc(CNc2oc(-c3ccccc3)nc2C#N)cc1	3.98µM*[single pt active]	-2.2%	>57	15.0%
Cc1ccc(Cn2ccc(NC(=O)c3cc(-c4ccc5c(c4)OCO5)on3)n2)cc1	10µM*	0.7%	>57	-2.5%
COC(=O)[C@@H](NC(=O)c1cc(-c2ccccc2)nc2ccccc12)c1ccccc1	35.9%	nt	>57	-2.9%
CCCCN(C)Cc1c(C)[nH]c2ccc(OCC)cc2c1=O	3.98µM*[single pt active]	-4.4%	>57	16.2%
CCN(CCNC(=O)C1CCCN(S(=O)(=O)c2cnc[nH]2)C1)c1ccccc1 (stereo not drawn)	3.98µM*[single pt active]	-8.3%	>57	13.3%
O=[N+]([O-])/C=C/c1ccccc1	-12.2%	3.98µM*	nt	16.2%
Cc1ccccc1N1C(=O)c2ccccc2C1Nc1cccnc1 (stereo not drawn)	3.98µM*[single pt active]	-2.9%	>57	12.6%
SMILES	AmpC inh no det	Anthrax LT inh	SmPrx2 inh	AmpC det inh
COc1cccc(-c2nn(C)c3sc(C(=O)N4CCOCC4)cc23)c1	136.0%	18.6%	>57	1.0%
O=C(Cn1nc(Cc2ccncc2)c2ccccc2c1=O)N1CCc2ccccc2C1	3.98µM*[single pt active]	-1.5%	>57	10.8%
O=C(CCN1C(=O)C2C3C=CC(C3)C2C1=O)NCCc1ccccc1 (stereo not drawn)	16.7%	-9.5%	>57	-3.5%
CCOC(=O)C1CCCN(c2c(N3CCC(N4CCCCC4)CC3)c(=O)c2=O)C1 (stereo not drawn)	3.98µM*[single pt active]	-22.0%	>57	12.8%
C/C=C1\CC2C=CC1C2 (stereo not drawn)	-12.8%	-6.9%	nt	8.6%
COc1ccccc1S(=O)(=O)Cc1ccc(C(=O)N2CCCC2)o1	21.5%	6.1%	>57	11.1%
O=c1cc(-c2ccccc2)oc2cc(O)c(O)c(O)c12	7.94µM*	1.26µM*	>57	-3.9%
O=C(CCCN1CCC2(CC1)C(=O)N(Cc1cccc(F)c1)CN2c1ccccc1)c1ccc(F)cc1	20µM*[single pt active]	?	>57	-8.7%
Cc1cc(N2CCN(C)CC2)nc2ccc(NC(=O)c3ccc4c(c3)OCO4)cc12	83.6%	?	>57	-1.6%
CN(CC(=O)NC1CCCCCCC1)S(=O)(=O)c1cccc2cccnc12	3.98µM*[single pt active]	-8.6%	>57	2.6%
COc1ccc(C2c3sc(=O)[nH]c3SC3C(=O)N(c4ccccc4)C(=O)C32)cc1 (stereo not drawn)	3.98µM*[single pt active]	-16.4%	>57	11.4%
COC(=O)c1ccccc1NC(=O)N1CCN(C/C=C/c2ccccc2)CC1	85.1%	-10.1%	>57	-4.0%
C[N+]1(C)CCc2cc3c(cc2[C@@H]1[C@@H]1OC(=O)c2c1ccc1c2OCO1)OCO3	6.6%	6.6%	>57	-2.3%
O=C1c2c(O)cc(O)cc2O[C@@H](c2ccc(O)c(O)c2)[C@H]1O	-12.6%	1.8%	>57	17.7%
CC(=O)O[C@H]1CC[C@H]2[C@@H]3CCC4=C[C@@H](C5SCCS5)[C@H](OC(C)=O)C[C@]4(C)[C@H]3CC[C@@]12C	0.7%[5.75 µM]	-21.6%[8 µM]	>57	13.0%[5.75 µM]
Clc1cccc(C(Cl)(Cl)Cl)n1	-10.6%	1.9%	nt	10.5%
CCN(CC)C(=O)C1CCCc2c1[nH]c1ccc(Cl)cc21 (stereo not drawn)	3.98µM*[single pt active]	-17.4%	nt	15.1%
O=C(NCCN1CCOCC1)c1cc(-c2ccc(O)cc2)on1	-7.6%	-4.1%	>57	4.7%
C=C1CC[C@@H]2O[C@]2(C)CC[C@@H]2[C@H]1CC2(C)C	116.9%	?	>57	-2.4%
Cc1cc(NC(=O)Cc2cccs2)no1	12.6µM*	-2.1%	>57	-5.2%
CCCCCCCC/C=C\CCCCCCCC(=O)NCCc1ccc(O)c(O)c1	10µM*	?	>57	-7.5%
O=c1c(-c2ccccc2)coc2c(CN3CCCC3)c(O)ccc12	-7.7%	13.6%	>57	-3.8%
Cc1ccc(Cn2ccc(NC(=O)c3cc(-c4ccc(Cl)cc4)on3)n2)cc1	-10.2%	-3.2%	>57	9.3%
COc1ccc(CCNC[C@H](O)c2ccc(O)cc2)cc1OC	-5.3%	1.4%	>57	-3.9%
